# Assay results published in PubChem BioAssay (Tox21).
# Records with an inconclusive call do not appear. Active and inactive are the calls of the source. Calls follow the shape of the dose curve; as a rule, active = well fitted curve in the direction sought with a large enough effect in the repeat runs; inconclusive = weak or mixed curves; inactive = no such curve, though single readings can be large; an effect the other way counts as inactive or inconclusive.
# Assay: qHTS RealTime-Glo MT Cell Viability Assay in HepG2 cells - 16 hour (AID 1224885)
# Conditions: RealTime-Glo luminescence; series mostly up to 76.8 µM; activity change, negative = cytotoxic: at the top concentration
# Method in brief: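 Real-time, nonlytic viability: 600 HepG2 cells/well mixed with NanoLuc enzyme plus prosubstrate; 5 h settle, compound (DMSO) added by pintool; luminescence monitored over 40 h at 37 C.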
# % is scaled to controls: 0 for no effect and ±100 for the full control effect.
# Also: nearly all actives have a fitted effect of over 50% in size.
row,Structure (SMILES),"activity change, negative = cytotoxic"
1,CCC(=O)Nc1ccc(O)cc1,5.73% [at 35.3 µM] (inactive)
2,COC(=O)c1ccc2cc(C(=O)OC)ccc2c1,3.7% [at 15.8 µM] (inactive)
3,NC(=O)NS(=O)(=O)c1ccc(Cl)cc1,-0.221% [at 35.3 µM] (inactive)
4,CC1(O)CSC(C)(O)CS1 (configuration not stated),1.2% (inactive)
5,CCN(O)CC,-1.7% (inactive)
6,OCCN(CCO)CCN(CCO)CCO,0.498% (inactive)
7,Cc1ccc(C)c(N)c1,0.599% (inactive)
8,Nc1ccc2ccccc2c1S(=O)(=O)O,2.48% (inactive)
9,CC(=O)Nc1ccc(C)c(Cl)c1,3.85% (inactive)
10,CCCOc1ccc2c(c1)CC[C@@H]1[C@@H]2CC[C@]2(C)C(OC)CC[C@@H]12 (some centres not stated),-0.47% [at 35.3 µM] (inactive)
11,CCCCCCCCCC/C=C/C#N,-1.18% (inactive)
12,OCc1ccccc1O,1.69% [at 35.3 µM] (inactive)
13,OC[C@H]1O[C@@H](O[C@H]2[C@H](O)[C@@H](O)[C@H](O)O[C@@H]2CO)[C@H](O)[C@@H](O)[C@H]1O,0.499% (inactive)
14,COc1cc(N)c(Cl)cc1C(=O)NC1CCN(Cc2ccccc2)CC1,-4.34% [at 35.3 µM] (inactive)
15,CO[Si](C)(C)OC,0.891% (inactive)
16,CCN(CC)CC1CCCCN1CC(=O)N1c2ccccc2C(=O)Nc2cccnc21 (configuration not stated),2.68% [at 35.3 µM] (inactive)
17,COC(=O)c1ccc(OC)cc1,2.31% (inactive)
18,NS(=O)(=O)c1cc(-c2nn[nH]n2)c(NCc2cccs2)cc1Cl,5.48% [at 35.3 µM] (inactive)
19,CCOc1ccc(NC(N)=O)cc1,1.92% (inactive)
20,CCCCC1CCC(=O)O1 (configuration not stated),0.513% (inactive)
21,CC(CNC1CCCCC1)OC(=O)c1ccccc1 (configuration not stated),-2.27% [at 35.3 µM] (inactive)
22,CC(C)Nc1nc(N)nc(Cl)n1,4.12% (inactive)
23,C/C(=N\O)[C@@H](C)NCC(C)(C)CN[C@H](C)/C(C)=N/O,6.02% [at 35.3 µM] (inactive)
24,CCCCNc1cc(C(=O)O)cc(S(N)(=O)=O)c1Oc1ccccc1,0.391% [at 35.3 µM] (inactive)

# Assay: qHTS RealTime-Glo MT Cell Viability Assay in HEK293 cells - 24 hour (AID 1224886); also: top concentration of the series differs between compounds
# Conditions: RealTime-Glo luminescence; series mostly up to 76.8 µM; activity change, negative = cytotoxicity: at the top concentration
# Method in brief: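 Cells + reagent dispensed (600 cells/well, HEK293) → 5 h at 37 C/5% CO2 → 23 nL compound in DMSO pinned → 40 h at 37 C → luminescence read at 0, 8, 16, 24, 32, 40 h.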
row,Structure (SMILES),"activity change, negative = cytotoxicity"
1,CC(C)O,0.428% (inactive)
2,Cc1cc(S(=O)(=O)O)c(N)cc1Cl,0.753% (inactive)
3,Cc1ccc(C=O)s1,-2.87% (inactive)
4,O=Cc1ccc(F)c(Br)c1,7.77% (inactive)
5,C[C@@H](N)C(=O)O,2.36% [at 35.3 µM] (inactive)
6,O=C1CCCCC1C1CCCCC1 (configuration not stated),2.09% (inactive)
7,CCCCCCCCCCCCOCCOS(=O)(=O)O,-29.5% (inactive)
8,CCCS(=O)c1ccc2nc(NC(=O)OC)[nH]c2c1 (configuration not stated),-29.3% [at 35.3 µM] (inactive)
9,CNCCC(Oc1ccccc1OC)c1ccccc1 (configuration not stated),-20.4% [at 35.3 µM] (inactive)
10,CCN1CC(CCN2CCOCC2)C(c2ccccc2)(c2ccccc2)C1=O (configuration not stated),20.5% [at 35.3 µM] (inactive)
11,CCC(=O)Nc1ccc(O)cc1,3.79% [at 35.3 µM] (inactive)
12,NC(=O)NS(=O)(=O)c1ccc(Cl)cc1,3.55% [at 35.3 µM] (inactive)
13,CC1(O)CSC(C)(O)CS1 (configuration not stated),21.8% (inactive)
14,CCN(O)CC,10.9% (inactive)
15,OCCN(CCO)CCN(CCO)CCO,2.98% (inactive)
16,Nc1ccc2ccccc2c1S(=O)(=O)O,-7.97% (inactive)
17,CC(=O)Nc1ccc(C)c(Cl)c1,-13.3% (inactive)
18,OC[C@H]1O[C@@H](O[C@H]2[C@H](O)[C@@H](O)[C@H](O)O[C@@H]2CO)[C@H](O)[C@@H](O)[C@H]1O,-0.466% (inactive)
19,CO[Si](C)(C)OC,1.16% (inactive)
20,COC(=O)c1ccc(OC)cc1,0.43% (inactive)
21,CCOc1ccc(NC(N)=O)cc1,11.4% (inactive)
22,CCCCC1CCC(=O)O1 (configuration not stated),-2.77% (inactive)
23,CC(CNC1CCCCC1)OC(=O)c1ccccc1 (configuration not stated),-12% [at 35.3 µM] (inactive)
24,C/C(=N\O)[C@@H](C)NCC(C)(C)CN[C@H](C)/C(C)=N/O,-3.3% [at 35.3 µM] (inactive)
25,CCCCNc1cc(C(=O)O)cc(S(N)(=O)=O)c1Oc1ccccc1,0.307% [at 35.3 µM] (inactive)

# Assay: qHTS RealTime-Glo MT Cell Viability Assay in HEK293 cells - 8 hour (AID 1224887); also: potency is read from the fitted curve at half-maximal effect; as to activity change, negative = cytotoxicity: top concentration of the series differs between compounds
# Conditions: RealTime-Glo luminescence; series mostly up to 76.8 µM; activity change, negative = cytotoxicity: at the top concentration
# Method in brief: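 Luminescence readout at each listed time point; HEK293, 600 cells/well, RealTime-Glo MT reagent added with cells; compounds pinned (23 nL in DMSO) after 5 h at 37 C; continuous culture at 37 C.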
Structure (SMILES),"activity change, negative = cytotoxicity",Potency
CC(C)O,-0.992% (inactive),
NC(=O)Cc1cccc(C(=O)c2ccccc2)c1N,-14.2% [at 35.3 µM] (inactive),
Cc1cc(S(=O)(=O)O)c(N)cc1Cl,0.347% (inactive),
Cc1ccc(C=O)s1,-7.18% (inactive),
CCCC1CCC(=O)O1 (configuration not stated),0.47% (inactive),
O=Cc1ccc(F)c(Br)c1,12.5% (inactive),
O=c1oc2c(O)c(O)cc3c(=O)oc4c(O)c(O)cc1c4c23,-0.845% [at 15.8 µM] (inactive),
C[C@@H](N)C(=O)O,4.91% [at 35.3 µM] (inactive),
O=C1CCCCC1C1CCCCC1 (configuration not stated),-0.515% (inactive),
CCCCCCCCCCCCOCCOS(=O)(=O)O,-19.3% (inactive),
O=C(O)c1cccc(Cl)c1Cl,-2.01% (inactive),
CCCS(=O)c1ccc2nc(NC(=O)OC)[nH]c2c1 (configuration not stated),-6.32% [at 35.3 µM] (inactive),
Oc1ccccc1F,-3.54% (inactive),
CNCCC(Oc1ccccc1OC)c1ccccc1 (configuration not stated),-16.5% [at 35.3 µM] (inactive),
CCN1CC(CCN2CCOCC2)C(c2ccccc2)(c2ccccc2)C1=O (configuration not stated),22.2% [at 35.3 µM] (inactive),
CCC(=O)Nc1ccc(O)cc1,16.1% [at 35.3 µM] (inactive),
COC(=O)c1ccc2cc(C(=O)OC)ccc2c1,0.421% [at 15.8 µM] (inactive),
NC(=O)NS(=O)(=O)c1ccc(Cl)cc1,0.0163% [at 35.3 µM] (inactive),
CCN(O)CC,2.03% (inactive),

Structure (SMILES),"activity change, negative = cytotoxicity",Potency
OCCN(CCO)CCN(CCO)CCO,-0.0573% (inactive),
Cc1ccc(C)c(N)c1,2.26% (inactive),
Nc1ccc2ccccc2c1S(=O)(=O)O,-4.25% (inactive),
CC(=O)Nc1ccc(C)c(Cl)c1,-14.8% (inactive),
CCCOc1ccc2c(c1)CC[C@@H]1[C@@H]2CC[C@]2(C)C(OC)CC[C@@H]12 (some centres not stated),10.7% [at 35.3 µM] (inactive),
CCCCCCCCCC/C=C/C#N,-2.37% (inactive),
OCc1ccccc1O,-13.5% [at 35.3 µM] (inactive),
OC[C@H]1O[C@@H](O[C@H]2[C@H](O)[C@@H](O)[C@H](O)O[C@@H]2CO)[C@H](O)[C@@H](O)[C@H]1O,-1.04% (inactive),
COc1cc(N)c(Cl)cc1C(=O)NC1CCN(Cc2ccccc2)CC1,,21.3 µM (active)
CO[Si](C)(C)OC,0.401% (inactive),
CCN(CC)CC1CCCCN1CC(=O)N1c2ccccc2C(=O)Nc2cccnc21 (configuration not stated),2.46% [at 35.3 µM] (inactive),
COC(=O)c1ccc(OC)cc1,5.89% (inactive),
NS(=O)(=O)c1cc(-c2nn[nH]n2)c(NCc2cccs2)cc1Cl,0.316% [at 35.3 µM] (inactive),
CCOc1ccc(NC(N)=O)cc1,8.34% (inactive),
CCCCC1CCC(=O)O1 (configuration not stated),-0.915% (inactive),
CC(CNC1CCCCC1)OC(=O)c1ccccc1 (configuration not stated),-13% [at 35.3 µM] (inactive),
CC(C)Nc1nc(N)nc(Cl)n1,3.8% (inactive),
C/C(=N\O)[C@@H](C)NCC(C)(C)CN[C@H](C)/C(C)=N/O,1.75% [at 35.3 µM] (inactive),
CCCCNc1cc(C(=O)O)cc(S(N)(=O)=O)c1Oc1ccccc1,0.841% [at 35.3 µM] (inactive),
